High-throughput results deposited in PubChem BioAssay by National Center for Advancing Translational Sciences (NCATS).
LDHA inh – inhibitors of human lactate dehydrogenase A | purified LDHA, NADH/diaphorase-resazurin fluorescence; stronger effect = lower value | P00338 | AID 1347041 | activity change, % (values are at about 110 or 230 µM) | 480,000 tested, 0.15% active; in the data active means activity change below about -30%; inconclusive means mostly about -25% to -30%;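 further: plate controls were DMSO wells for no effect and wells without enzyme for full effect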
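Enzyme activity of human lactate dehydrogenase 5 (2 nM; 0.06 mM NADH, 0.2 mM pyruvate, 5 min, RT) is measured via a resazurin/diaphorase fluorescence readout of residual NADH.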
GLP-1R agonist – activates the human GLP-1 receptor. Potency, µM (titrated, usually from 45.6 µM), for inactives: top-dose activation, most hits filed as activators. AID 624172. P43220. HEK293 GLP-1R CRE-luciferase, luminescence, 4-6 h; cells express a hypersensitive GLP-1R form. 380,000 tested, 0.007% active; further: potency means the concentration at half of the fitted maximal effect; % of control where 0% means no effect
GLP1R cytotox – cytotoxicity in counter-screen for GLP-1R inverse agonists. Potency, µM (series often up to 38.3 µM), inactives show at the top dose activity change, negative = inhibition, usual class: inhibitors. HEK293 cAMP-luciferase reporter cells, luminescence, 24 h. AID 624418. 410,000 tested, 0.13% active;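 further: loss of luciferase light is scored as toxicity; potency means the concentration at half of the fitted maximal effect; on the % scale 0 is the no-effect control and ±100 the full control effect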
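A 23 nL compound transfer followed 12 hours of cell culture at 37 deg C; exposure then lasted 24 hr. Luciferase assay detection reagent was dispensed and plates read for luminescence after a 12 min room-temperature wait.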
mIDH1 inhibitor – human IDH1 R132H inhibition; IDH1-R132H enzyme, NADPH consumption, diaphorase/resazurin fluorescence; Potency, µM (top dose mostly 76.6 µM), for the others: top-dose activity change, negative = inhibition, usual class: inhibitors; 390,000 tested, 0.093% active; O75874; further: potency means the concentration at half of the fitted maximal effect; on the % scale 0 is the no-effect control and ±100 the full control effect; nearly all actives have a fitted effect of over 65% in size
Target sequence (O75874 whole entry R132H, stated change not applied): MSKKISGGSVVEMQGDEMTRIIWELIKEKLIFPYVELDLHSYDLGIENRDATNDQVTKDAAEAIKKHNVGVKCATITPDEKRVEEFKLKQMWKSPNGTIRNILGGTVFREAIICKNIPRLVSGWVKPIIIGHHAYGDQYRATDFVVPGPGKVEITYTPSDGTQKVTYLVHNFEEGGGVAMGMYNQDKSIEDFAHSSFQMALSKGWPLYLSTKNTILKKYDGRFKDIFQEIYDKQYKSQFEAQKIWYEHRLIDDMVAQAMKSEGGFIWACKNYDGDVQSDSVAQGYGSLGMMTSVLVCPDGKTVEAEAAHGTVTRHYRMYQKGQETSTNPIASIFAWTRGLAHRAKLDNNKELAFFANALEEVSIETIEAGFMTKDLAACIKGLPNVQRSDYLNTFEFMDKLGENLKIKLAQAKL
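IDH1-R132H (0.5 ug/mL) preincubated 30 min with compound, then NADPH (0.016 mM) and alpha-KG (2 mM) added; 80 min at RT, pH 7.5. Remaining NADPH coupled via diaphorase/resazurin to fluorescence (540/590 nm); concentration-response curves normalized to no-enzyme control.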
PTHR1 agonist – agonists of human PTHR1 parathyroid hormone receptor | Q03431 | HEK293 GP2 PTHR1 cells, GloSensor cAMP luminescence, 1 h | Potency, µM (highest dose often 115 µM), for the others: at the highest dose activation, hits mostly activators | 410,000 tested, 0.075% active | AID 743266; further: potency means the concentration at half of the fitted maximal effect; nearly all actives have a fitted effect of over 55% in size
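HEK-293-derived GP2 cells expressing PTHR1 and a GloSensor cAMP reporter, 3,000/well, plated overnight, given luciferin plus IBMX (each 0.5 mM as added) for 1 h at 37 °C, then compound for 1 h at 37 °C. Luminescence was read after 15 min at room temperature.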
GLP1R inv ag – GLP-1 receptor (human) inverse agonism; HEK293 GLP-1R CRE-luciferase, luminescence, 24 h; GLP-1R form is constitutively active; Potency, µM (series often up to 38.3 µM), for the others: at the highest dose activity change, negative = inhibition, hits mostly inhibitors; 410,000 tested, 1.6% active; further: potency means the concentration at half of the fitted maximal effect; on the % scale 0 is the no-effect control and ±100 the full control effect; nearly all actives have a fitted effect of over 55% in size
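Inverse agonists were sought by their lowering of basal cAMP reporter luciferase output in HEK293 cells stably carrying constitutively active human GLP-1R, after 24 h compound treatment.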
The depositor's hits bear a star; i = inactive; u = inconclusive; x = no result given; ! = repeats disagree; [ ] = another dose, or the depositor's remark. The list is not random: actives were taken first. Their share in the collection is about 1.7%. Unless noted, the call rests on the fitted dose curve; in most records, active means well fitted curve in the direction sought with a large enough effect; inconclusive means small, poorly fitted or top-dose-only effect, or another doubt; inactive means no such curve, though single readings can be large; an effect the other way counts as inactive or inconclusive.

SMILES	LDHA inh	GLP-1R agonist	GLP1R cytotox	mIDH1 inhibitor	PTHR1 agonist	GLP1R inv ag
CCNC(=S)Nc1scc(-c2ccccc2)c1C(=O)OCC	7.9	0.0%	10µM*	10.0%	-13.0%	u
CCOc1ccc(S(=O)(=O)Nc2ccc(Cl)cn2)c(C)c1C	-0.7	-14.3%	2.0%	-1.6%	-49.7%[57.5 µM]	11.2µM*
CC1=NN(C(=O)COc2ccccc2C)C(O)(c2ccc(Cl)cc2)C1 (stereo unspecified)	2.1	-5.3%	u	7.8%	i	10µM*
Cc1ccc(Cl)cc1N1CCN(C(=O)CSc2nnc3n2C(C)(C)Cc2ccccc2-3)CC1	-8.5	-18.3%	-24.7%	3.6%	-32.1%	3.98µM*
Cc1ccccc1-n1nnnc1SCC(=O)Nc1ccc(N2CCN(C)CC2)cc1	-0.3	-4.9%	-19.3%	0.0%	-29.7%	1µM*
CCOC(=O)N1CCC(NC(=O)c2ccc3c(c2)N=C(C)c2c(C)ccc(C)c2S3)CC1	-2.4	11.4%	u	2.5%	-9.1%	u
CCC(c1nnnn1CCc1ccccc1)N(Cc1ccco1)Cc1cc2c(C)ccc(C)c2[nH]c1=O (stereo unspecified)	-5.9	1.1%	-25.3%	3.0%	i	11.2µM*
Cc1ccc(C(=O)/C=C/Nc2ccccn2)cc1	-11.7	-15.2%	9.8%	4.9%	-39.1%	5.62µM*
CCCCCCSc1ccc([C@H]2N[C@@](Cc3ccccc3)(C(=O)OC)[C@H]3C(=O)N(C)C(=O)[C@@H]23)cc1	4.1	11.7%	-6.2%	-4.1%[38.3 µM]	-17.8%	11.2µM*
Cc1c(Br)c([N+](=O)[O-])nn1CC(=O)N1CCN(C23CC4CC(CC(C4)C2)C3)CC1	-4.8	1.8%	-16.2%	1.8%	-10.6%	10µM*
CC(=O)Nc1ncc2c(n1)CC(c1ccc(Cl)cc1)CC2=O (stereo unspecified)	5.0	x	x	x	x	x
CC(C)(C)Cc1c(-c2ccc(Br)cc2)nc2ccc(Cl)cn12	3.3	-6.8%	-4.1%	12.1%	-0.6%	u
CN1CCC(N(C)C(=O)c2ccc(Cl)c(S(=O)(=O)N(C)c3ccc(Cl)cc3)c2)CC1	0.0	-1.3%	-13.8%	-1.0%	-3.0%	11.2µM*
COc1cccc(CNC(=O)CN(c2ccc(C(C)C)cc2)S(=O)(=O)c2c(C)noc2C)c1	-7.0	0.2%	-6.0%	2.8%	-2.8%	-10.6%
CC(C)c1ccc(/C=C/C(=O)c2ccc(O)c(CCCl)c2)cc1	-1.2	x	x	x	x	x
Cc1cc2oc(C(=O)Nc3cccc(C(F)(F)F)c3)cc(=O)c2cc1C	-5.8	x	x	x	x	x
COC(=O)c1cc(-c2ccc(F)cc2)nc2onc(-c3ccco3)c12	6.5	x	x	x	x	x
Cc1ccccc1NC(=O)/C(=C/c1ccco1)c1ccccc1	0.1	1.8%	-0.7%	4.0%	-1.7%	u
CCn1cc(C(=O)NCCCN(CC(C)C)CC(C)C)c(=O)c2cc(S(=O)(=O)N3CCOCC3)ccc21	-1.6	3.8%	-6.3%	3.0%	-5.6%	-0.7%
COc1ccc(CN(C)C(c2ccccc2)c2nnnn2-c2ccccc2C)c(OC)c1C (stereo unspecified)	-4.4	2.3%	1.1%	2.3%	-0.9%	10µM*
Brc1ccccc1-c1nn2c(Cn3cnc4ccccc43)nnc2s1	-14.3	x	x	x	x	x
Cc1ccc(C2CCCN2Cc2ccc(C#N)cc2)cc1 (stereo unspecified)	-0.3	x	x	x	x	x
CN(CC(=O)Nc1ccc(OC(F)(F)F)cc1)C(=O)Cc1cccs1	-5.4	3.9%	-3.4%	6.1%	-21.1%	11.2µM*
O=C(Oc1ccc(C(=S)N2CCOCC2)cc1Br)c1cc(Cl)ccc1Cl	1.6	0.8%	-10.5%	0.4%	i	2.6%
NNC(=O)Nc1cccc(C(F)(F)F)c1	0.4	-0.2%	1.4%	0.0%	-22.7%	10.3%
CCOc1ccccc1N(CC(=O)NC1CCCCC1)C(=O)c1nsc(Cl)c1Cl	-2.6	15.0%	2.5%	0.5%	-11.2%	10µM*
CC(C)CCNC(=O)C1(C)CCN1Cc1ccc2ccccc2c1 (stereo unspecified)	0.2	7.9%	0.1%	x	-2.0%	10µM*
